Bioassay records: PubChem BioAssay, National Center for Advancing Translational Sciences (NCATS)
Sampled rows, rich in hits. Any-hit rate of the full collection: about 19%.
Pf growth 96h – Primary qHTS for delayed death inhibitors of the malarial parasite plastid, 96 hour incubation | P. falciparum luciferase reporter growth, 96 h | Potency, µM (titrated, usually from 28.7 µM), actives largely listed as inhibitors | actives 6.9% (n = 320,000) | AID 504834, 2011
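P. falciparum expressing integrated firefly luciferase, in erythrocytes at 2% hematocrit, 0.05% parasitemia, incubated with compounds 96 h at 37 C, 5% CO2. Growth inhibition read as loss of luminescence; two-generation exposure targets delayed-death apicoplast inhibitors.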
Cycloheximide cs – Cycloheximide Counterscreen for Small Molecule Inhibitors of Shiga Toxin; actives 12% (n = 300,000); AID 2314, 2010; max response, %; cell reporter, cycloheximide protein synthesis inhibition counterscreen; in the data active means max response mostly above about 13%, no sharp cut-off; inactive means mostly below about 14%; further: read at 38.3 µM for the half of the compounds with a filed dose
Pf growth 48h – Primary qHTS for delayed death inhibitors of the malarial parasite plastid, 48 hour incubation | Potency, µM (series often up to 28.7 µM), usual class: inhibitors | actives 5.9% (n = 310,000) | AID 504832, 2011 | P. falciparum luciferase growth in erythrocytes, 48 h
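Here the parasites carry a stable luciferase gene and grow inside erythrocytes in Albumax-based RPMI medium with compound for one erythrocytic cycle. Activity is scored as loss of luminescent signal.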
MARV entry inh – qHTS for inhibitors of binding or entry into cells for Marburg Virus; Marburg virus pseudotyped entry inhibition, cell reporter; Potency, µM (series often up to 37.8 µM), actives largely listed as inhibitors; actives 1.8% (n = 300,000); calls by dose curve; tested in HEK293 cells
Shiga toxin inh – A qHTS for Small Molecule Inhibitors of Shiga Toxin; inhibition, % at 38.7 µM; actives 9.2% (n = 290,000); AID 2315, 2010; Vero cells, Shiga toxin protein synthesis inhibition reporter; in the data active means inhibition mostly above about 28%, no sharp cut-off; inactive means mostly below about 43%
LASV entry inh – qHTS for Inhibitors of binding or entry into cells for Lassa Virus. Lassa virus pseudotype entry inhibition, cell reporter. Potency, µM (doses to about 37.9 µM), hits mostly inhibitors. actives 1.2% (n = 300,000); calls by dose curve; tested in HEK293 cells; further: nearly all actives have a fitted effect of over 50% in size
Numbers stand for hits; ! = not confirmed by another sample; [ ] = another dose, or the depositor's remark. Unless noted, the call rests on the fitted dose curve; in most records, active means well fitted inhibition curve with a large enough effect; inconclusive means small, poorly fitted or top-dose-only effect, or another doubt; inactive means no such curve, though single readings can be large or run the other way.

For CCN(CC)CCNC(=O)c1ccc2c(=O)n(C3CCCC3)c(=S)[nH]c2c1 the results were Pf growth 96h inactive, Cycloheximide cs inactive, Pf growth 48h 2.3µM, MARV entry inh 8.2µM, Shiga toxin inh inactive and LASV entry inh inconclusive.
CC(=O)c1ccc(OCc2cc(C(=O)N(C)Cc3ncc(C)[nH]3)no2)cc1 was read as Pf growth 96h inconclusive, Cycloheximide cs inactive, Pf growth 48h inactive, MARV entry inh inactive, Shiga toxin inh inactive and LASV entry inh inactive.
Screening COc1ccc2cc(/C(C)=N/NC(=O)c3cc(-c4cccnc4)nc4ccccc34)ccc2c1 returned Pf growth 96h inconclusive, Cycloheximide cs inactive, Pf growth 48h inactive, MARV entry inh inconclusive, Shiga toxin inh inactive and LASV entry inh inactive.
Screening O=C(c1cccnc1)N1N=C(c2cccs2)CC1c1ccc(F)cc1 (stereo unspecified) returned Pf growth 96h inactive, Cycloheximide cs inactive, Pf growth 48h inactive, MARV entry inh inactive and Shiga toxin inh inactive.
Screening Cc1ccc(N(CC(=O)NC(C)C)C(=O)CCC(=O)Nc2nccs2)c(C)c1 returned Pf growth 96h inactive, Cycloheximide cs 28, Pf growth 48h inactive and Shiga toxin inh inactive.
`C=Cc1ccc(Cn2c(C)c(CNCc3ccccc3C)c(C(=O)O)c2C)cc1` gave MARV entry inh inconclusive and LASV entry inh inactive.
For O=C(NNC(=S)NC1CCCCC1)c1ccccc1O the results were Pf growth 96h 2.3µM, Cycloheximide cs 16, Pf growth 48h inactive, MARV entry inh inconclusive, Shiga toxin inh 62 and LASV entry inh inactive.
For O=C(NCc1ccccc1)C1CCCN1S(=O)(=O)c1cccc2cccnc12 (stereo unspecified) the results were Pf growth 96h 4.7µM, Cycloheximide cs inactive, Pf growth 48h inactive, MARV entry inh inactive, Shiga toxin inh inactive and LASV entry inh inactive.
For Nc1nc(N2CCN(c3ccc(Cl)cc3)CC2)n[nH]1 the results were Pf growth 96h inactive, Cycloheximide cs inactive, Pf growth 48h inactive, MARV entry inh inactive, Shiga toxin inh inactive and LASV entry inh inactive.
Screening O=C(Nc1ccc(Oc2ccccc2)cc1)C1CC1 returned Pf growth 96h inactive[1.15 µM], Cycloheximide cs inactive, Pf growth 48h inactive, MARV entry inh inconclusive, Shiga toxin inh 71 and LASV entry inh inactive.
Cc1c(O)nc(SCC(=O)Nc2cccc(C(F)(F)F)c2)n(-c2ccccc2)c1=O was read as Pf growth 96h inconclusive, Cycloheximide cs inactive, Pf growth 48h inactive, MARV entry inh inactive, Shiga toxin inh inactive and LASV entry inh inactive.
Screening CN(CCOc1ccc(Br)cc1)CC(O)c1ccccc1 (stereo unspecified) returned Pf growth 96h inactive, Cycloheximide cs inactive, Pf growth 48h inconclusive and Shiga toxin inh inactive.
`CCOC(=O)c1cc(COc2cc(Cl)cc(Cl)c2)on1` gave Pf growth 96h inactive, Cycloheximide cs inactive, Pf growth 48h inactive, MARV entry inh inactive, Shiga toxin inh inactive and LASV entry inh inconclusive.
`Cc1onc(-c2ccccc2Cl)c1C(=O)N1CCN(C/C=C/c2ccccc2)CC1` gave Pf growth 96h inactive, Cycloheximide cs inactive, Pf growth 48h inconclusive, MARV entry inh inactive, Shiga toxin inh inactive and LASV entry inh inactive.
Screening CC(C)c1ccc(NC(=S)N2CCCC2)cc1 returned Pf growth 96h inactive, Cycloheximide cs 61, Pf growth 48h inactive, MARV entry inh inactive, Shiga toxin inh 156 and LASV entry inh inactive.
CCN1CCN(C(=O)c2ccc(COc3ccc(Cl)cc3)o2)CC1 was read as Pf growth 96h inactive, Cycloheximide cs inactive, Pf growth 48h inactive, MARV entry inh inactive, Shiga toxin inh inactive and LASV entry inh inactive.
`CN(C)c1ccc(N=Nc2ccccc2C(=O)OCC(=O)N(C)C2CCCCC2)cc1` gave Pf growth 96h inconclusive, Cycloheximide cs 27, Pf growth 48h inactive, MARV entry inh inconclusive, Shiga toxin inh 29 and LASV entry inh inconclusive.
Fc1ccc(N2N=C(c3cccs3)CC2c2ccccc2)cc1 (stereo unspecified) was read as Pf growth 96h inactive, Cycloheximide cs inactive, Pf growth 48h 13µM, MARV entry inh inactive, Shiga toxin inh inactive and LASV entry inh inactive.
`O=C(CCCn1c(SCC(=O)NCC2CCCO2)nc2ccccc2c1=O)NCc1ccccc1` (stereo unspecified) gave Pf growth 96h 9.28µM, Cycloheximide cs inactive, MARV entry inh inactive, Shiga toxin inh inactive and LASV entry inh inactive.
Screening S=C(Nc1ccc(Br)cc1)Nc1ccc2c(c1)OCCO2 returned Pf growth 96h inactive, Cycloheximide cs 58, Pf growth 48h inactive and Shiga toxin inh 103.
For CCOc1ccc(-c2nnc(SCC(=O)O)n2Cc2ccccc2)cc1 the results were Pf growth 96h 0.93µM, Cycloheximide cs inactive, Pf growth 48h inactive, MARV entry inh inactive and LASV entry inh inactive.
CCOC(=O)c1ccc(N2C(=O)c3n[nH]c(-c4cccs4)c3C2c2ccc(C(C)C)cc2)cc1 (stereo unspecified) was read as MARV entry inh inconclusive and LASV entry inh inactive.
For Cc1ccc(S(=O)(=O)Nc2cc(=O)[nH]c(SCC(=O)Nc3cccc(C)c3)n2)cc1 the results were Pf growth 96h inactive, Cycloheximide cs inactive, Pf growth 48h 1.9µM and Shiga toxin inh inactive.
Screening O=C(O)c1ccc(-c2ccc(/C=c3/sc4nc5ccccc5n4c3=O)o2)cc1Cl returned Pf growth 96h inactive, Cycloheximide cs inactive, Pf growth 48h inactive, MARV entry inh inactive, Shiga toxin inh inactive and LASV entry inh inactive.
Screening NC(=O)c1ccc(NC(=O)CN2CCN(C(=O)c3ccco3)CC2)cc1 returned Pf growth 96h 2.3µM, Cycloheximide cs inactive, Pf growth 48h inactive and Shiga toxin inh inactive.
For Brc1c(-c2ccccc2)nc2n1Cc1ccccc1-2 the results were Pf growth 96h inactive, Cycloheximide cs 51.9, Pf growth 48h inactive, MARV entry inh inconclusive, Shiga toxin inh 141.3 and LASV entry inh inconclusive.
`CN1C(C(=O)Nc2ccc(C(=O)O)cc2)=C(O)c2ccccc2S1(=O)=O` gave Pf growth 96h inactive and Pf growth 48h inconclusive.
COc1cc(/C=N/N(C)c2ccccc2)ccc1O was read as Cycloheximide cs 31, Pf growth 48h inactive, MARV entry inh inconclusive, Shiga toxin inh 88 and LASV entry inh inactive.
For O=C(O)C1CCCCC1C(=O)NCc1ccccc1 (stereo unspecified) the results were Pf growth 96h inactive, Cycloheximide cs inactive, MARV entry inh inconclusive, Shiga toxin inh inactive and LASV entry inh inconclusive.
Screening CCN(Cc1ccccc1)c1ccc(/C=N/NS(=O)(=O)c2ccc(C)c([N+](=O)[O-])c2)cc1 returned Pf growth 96h inactive, Cycloheximide cs inactive, Pf growth 48h inactive, MARV entry inh inactive, Shiga toxin inh inactive and LASV entry inh inactive.
For COc1ccc(-n2c(NC(=O)c3ccc(Br)o3)c(C#N)c3nc4ccccc4nc32)cc1 the results were Pf growth 96h inactive, Cycloheximide cs inactive, Pf growth 48h inactive and Shiga toxin inh inactive.
`CCOC(=O)c1ccc(N2C(=O)C(O)=C(C(C)=O)C2c2ccccc2)cc1` (stereo unspecified) gave Pf growth 96h inactive, Cycloheximide cs inactive, Pf growth 48h inactive, MARV entry inh inconclusive, Shiga toxin inh inactive and LASV entry inh inactive.
